# Assay results: PubChem BioAssay
# Active and inactive are the calls of the source. Unless noted, the rule behind the calls is not given here.
# Tests used:
# [1] = system: Wnt5a (protein binding on small-molecule microarray); test: Wnt5a binders on small-molecule microarray, primary screen, biophysical, 635/667 nm fluorescence (AID 1142); details: 635 nm fluorescence, higher = more signal;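 note: fluorescence read at 667 nm with signal to noise per printed feature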
# [2] = cell viability in Huh7 cells, primary screen, cytotoxicity control for HCV replication inhibitor project, CellTiter-Glo luminescence, basal, 48 h (AID 1143); details: Huh7 HCV replicon, higher = more signal, called active from +8 up or from −8 down;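 note: Huh7 hepatoma cells carrying a hepatitis C replication reporter with no stimulus; test concentration not given here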
# [3] = P. aeruginosa biofilm formation inhibitors, primary screen, PAO1 strain, BacTiter-Glo luminescence, LB-PBS (AID 1144); details: 12 h, higher = more signal
# [4] = CREB reporter modulators without forskolin, primary screen, cell-based, PC12, CRE-LacZ reporter, unstimulated (AID 1145); details: no forskolin, luminescence, 4.5 h, higher = more signal, called active from +8 up or from −8 down
# [5] = CREB reporter modulators under forskolin, primary screen, cell-based, PC12, CRE-LacZ reporter, forskolin-stimulated (AID 1146); details: luminescence, 4.5 h, higher = more signal, called active from +8 up or from −8 down;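 note: PC12 cells with 6xCRE LacZ reporter stimulated by forskolin 10 µM; beta-galactosidase reporter signal reflecting CREB driven transcription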
# [6] = biological target: Streptavidin (Streptomyces avidinii) (UniProt P22629); test: streptavidin binders on small-molecule microarray, primary screen, artefact control for SMM compound annotation, biophysical, 635/667 nm fluorescence (AID 1147); details: streptavidin binding, higher = more signal;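 note: signal reflects streptavidin binding to arrayed compounds as a control protein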
# Streptavidin (Streptomyces avidinii), sequence (P22629 whole entry, looked up): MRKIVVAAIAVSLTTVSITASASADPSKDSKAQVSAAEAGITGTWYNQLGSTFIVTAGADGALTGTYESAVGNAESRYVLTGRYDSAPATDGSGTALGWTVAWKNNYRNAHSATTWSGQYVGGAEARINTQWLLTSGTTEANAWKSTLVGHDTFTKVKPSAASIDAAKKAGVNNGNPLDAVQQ
# [7] = small-molecule binders of probe aInhba, primary screen, biochemical, small-molecule microarray, 635/667 nm fluorescence (AID 1148); details: higher = more signal;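 note: score merges 667nm spot fluorescence with signal-to-noise for antibody binding to printed compounds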
# Torsin-1A (Homo sapiens) [8] = biological target: Torsin-1A (Homo sapiens) (UniProt O14656); test: torsin A binders from cell lysate, primary screen, small-molecule microarray, wild-type, 635/667 nm (AID 1149); details: COS7 hTOR1A-WT lysate, 635 nm fluorescence, higher = more signal
# Torsin-1A (Homo sapiens), sequence (O14656 whole entry, looked up): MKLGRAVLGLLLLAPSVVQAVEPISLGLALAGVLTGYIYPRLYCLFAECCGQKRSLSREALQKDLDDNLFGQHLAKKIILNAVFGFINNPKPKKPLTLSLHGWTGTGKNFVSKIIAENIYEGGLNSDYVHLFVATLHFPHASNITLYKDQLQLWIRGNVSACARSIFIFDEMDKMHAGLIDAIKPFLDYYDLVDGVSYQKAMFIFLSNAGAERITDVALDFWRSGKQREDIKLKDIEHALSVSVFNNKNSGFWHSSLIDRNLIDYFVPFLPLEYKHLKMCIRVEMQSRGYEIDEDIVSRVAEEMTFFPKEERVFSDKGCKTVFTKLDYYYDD
# Torsin-1A (Homo sapiens) [9] = biological target: Torsin-1A (Homo sapiens) (UniProt O14656); test: small-molecule binders of mutant TOR1A in lysate, primary screen, cell lysate, small-molecule microarray, COS7 lysate, 635/667 nm fluorescence (AID 1150); details: COS7 hTOR1A mutant lysate, 635 nm fluorescence, higher = more signal;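 note: score pools 667 nm emission and signal to noise measuring lysate protein binding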
# [10] = system: Sonic hedgehog protein (Shh); test: small-molecule binders of Shh protein, primary screen, biochemical, small-molecule microarray, 635/667 nm fluorescence (AID 1151); details: small-molecule microarray binding, 635 nm fluorescence; higher = more signal;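 note: Shh protein binding to compounds spotted on small-molecule microarray slides; score combines spot fluorescence intensity with signal-to-noise across triplicate slides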
# [11] = E. coli DRC41 culture turbidity changes, primary screen, E. coli filamentation inducer project, strain DRC41, OD650, 48 h (AID 1152);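 note: E. coli MC1000 strain DRC41 lacking acrAB efflux pump and sulA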; details: E. coli DRC41 (acrAB sulA), higher = more signal, called active from +8 up or from −8 down
# [12] = small-molecule binders of probe aLefty1, primary screen, biochemical, small-molecule microarray, 635/667 nm fluorescence (AID 1153); details: higher = more signal;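 note: score merges spot fluorescence with signal-to-noise ratio from the scanned slide images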
# [13] = PSAC antagonists in infected red cells, primary screen, cell-based, P. falciparum Indochina, OD700, 1 h (AID 1154); details: P. falciparum Indochina infected RBC osmotic lysis, higher = more signal, called active from +8 up or from −8 down
# [14] = PSAC antagonists in infected red cells, primary screen, cell-based, P. falciparum Indochina, OD700, 2 h (AID 1155);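 note: lysis reports solute entry through the parasite surface anion channel PSAC; channel blockers reduce lysis of infected cells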; details: P. falciparum Indochina infected erythrocytes, osmotic lysis OD700; higher = more signal, called active from +8 up or from −8 down
# [15] = osmotic lysis modulators in infected erythrocytes, primary screen, PSAC antagonist project, cell-based, P. falciparum Indochina, OD700, 3 h (AID 1156); details: higher = more signal, called active from +8 up or from −8 down
# [16] = PSAC antagonists in infected red cells, primary screen, cell-based, P. falciparum Indochina, OD700, 18 h (AID 1157); details: P. falciparum Indochina infected erythrocytes, osmotic lysis OD700, 18 h; higher = more signal, called active from +8 up or from −8 down
# [17] = modulators of S6 phosphorylation in cells, primary screen, cell-based, A549, cytoblot, luminescence, serum-stimulated (AID 1158); details: A549 phospho-S6 cytoblot, 5 h, higher = more signal;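 note: serum-stimulated A549 lung adenocarcinoma cells; signal is phosphorylated S6 detected by cytoblot immunostaining with HRP secondary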
# [18] = biological target: NADPH oxidase 2 (Homo sapiens) (UniProt P04839); test: NOX2-dependent H2O2 signal modulators, primary screen, NOX inhibitor project, cell-based, HEK293-NOX2, PMA-stimulated, Amplex Red fluorescence (AID 1159); details: 45 min, higher = more signal, called active from +8 up or from −8 down; note: test concentration not given here
# NADPH oxidase 2 (Homo sapiens), sequence (P04839 whole entry, looked up): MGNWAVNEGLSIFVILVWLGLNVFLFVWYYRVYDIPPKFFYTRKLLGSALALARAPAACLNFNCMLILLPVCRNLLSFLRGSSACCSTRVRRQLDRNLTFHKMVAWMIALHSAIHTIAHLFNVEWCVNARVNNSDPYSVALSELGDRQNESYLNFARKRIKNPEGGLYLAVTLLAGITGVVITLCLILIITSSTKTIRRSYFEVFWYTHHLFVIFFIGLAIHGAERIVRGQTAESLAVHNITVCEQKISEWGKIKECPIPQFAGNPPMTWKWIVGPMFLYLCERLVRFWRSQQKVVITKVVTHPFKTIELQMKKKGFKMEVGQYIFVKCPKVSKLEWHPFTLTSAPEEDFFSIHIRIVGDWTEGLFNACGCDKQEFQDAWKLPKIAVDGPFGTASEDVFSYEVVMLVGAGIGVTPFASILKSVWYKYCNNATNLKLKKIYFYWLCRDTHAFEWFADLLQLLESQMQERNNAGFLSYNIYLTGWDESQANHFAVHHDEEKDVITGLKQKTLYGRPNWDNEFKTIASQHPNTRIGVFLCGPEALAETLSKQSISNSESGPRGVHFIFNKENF
# [19] = biological target: NADPH oxidase 4 (Homo sapiens) (UniProt Q9NPH5); test: NOX4-dependent H2O2 signal modulators, primary screen, NOX inhibitor project, cell-based, HEK293-NOX4, tetracycline-induced, Amplex Red fluorescence (AID 1160); details: 45 min, higher = more signal, called active from +8 up or from −8 down
# NADPH oxidase 4 (Homo sapiens), sequence (Q9NPH5 whole entry, looked up): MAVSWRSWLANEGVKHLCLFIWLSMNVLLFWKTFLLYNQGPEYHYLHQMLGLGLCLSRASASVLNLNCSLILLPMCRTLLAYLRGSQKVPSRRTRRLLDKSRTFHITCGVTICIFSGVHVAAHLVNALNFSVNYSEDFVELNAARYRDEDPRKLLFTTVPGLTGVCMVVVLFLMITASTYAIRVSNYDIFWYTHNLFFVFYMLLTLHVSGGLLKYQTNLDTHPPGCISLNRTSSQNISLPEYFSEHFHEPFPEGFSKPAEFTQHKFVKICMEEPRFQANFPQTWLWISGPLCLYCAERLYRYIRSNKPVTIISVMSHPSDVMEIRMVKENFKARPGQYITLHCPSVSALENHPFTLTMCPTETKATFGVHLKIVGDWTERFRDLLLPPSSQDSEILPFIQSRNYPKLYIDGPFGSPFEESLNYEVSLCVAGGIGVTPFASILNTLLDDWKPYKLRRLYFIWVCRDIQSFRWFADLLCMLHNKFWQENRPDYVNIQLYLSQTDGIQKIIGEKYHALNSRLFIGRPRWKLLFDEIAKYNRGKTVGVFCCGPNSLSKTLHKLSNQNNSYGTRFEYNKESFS
# [20] = biological target: NADPH oxidase 5 (Homo sapiens) (UniProt Q96PH1); test: NOX5-dependent H2O2 signal modulators, primary screen, NOX inhibitor project, cell-based, HEK293-NOX5, Amplex Red fluorescence (AID 1161); details: HEK293-NOX5, ionomycin, 45 min, higher = more signal
# NADPH oxidase 5 (Homo sapiens), sequence (Q96PH1 whole entry, looked up): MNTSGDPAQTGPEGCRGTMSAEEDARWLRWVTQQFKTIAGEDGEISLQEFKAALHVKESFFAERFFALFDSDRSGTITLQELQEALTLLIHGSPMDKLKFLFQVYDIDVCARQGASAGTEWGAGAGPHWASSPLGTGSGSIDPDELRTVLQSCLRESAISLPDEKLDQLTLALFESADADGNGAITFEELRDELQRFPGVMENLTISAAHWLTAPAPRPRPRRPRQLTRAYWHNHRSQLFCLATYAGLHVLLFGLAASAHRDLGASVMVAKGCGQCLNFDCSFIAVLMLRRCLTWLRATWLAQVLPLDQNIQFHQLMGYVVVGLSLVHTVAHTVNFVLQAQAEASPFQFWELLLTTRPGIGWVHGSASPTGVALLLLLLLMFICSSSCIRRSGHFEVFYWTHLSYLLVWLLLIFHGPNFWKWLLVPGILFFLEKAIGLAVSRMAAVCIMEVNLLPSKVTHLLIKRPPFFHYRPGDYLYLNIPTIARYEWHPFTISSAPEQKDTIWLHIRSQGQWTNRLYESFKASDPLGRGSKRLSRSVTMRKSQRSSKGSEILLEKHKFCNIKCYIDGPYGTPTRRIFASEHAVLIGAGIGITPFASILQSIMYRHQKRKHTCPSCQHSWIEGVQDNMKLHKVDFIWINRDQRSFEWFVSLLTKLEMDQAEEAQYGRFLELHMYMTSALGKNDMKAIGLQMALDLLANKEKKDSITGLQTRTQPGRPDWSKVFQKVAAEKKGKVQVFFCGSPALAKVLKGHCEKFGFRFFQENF
Compound,composite z-score [1],z-score [2],z-score [3],z-score [4],z-score [5],composite z-score [6],composite z-score [7],composite z-score (Torsin-1A (Homo sapiens) [8]),composite z-score (Torsin-1A (Homo sapiens) [9]),composite z-score [10],z-score [11],composite z-score [12],z-score [13],z-score [14],z-score [15],z-score [16],z-score [17],z-score [18],z-score [19],z-score [20]
C=CC[C@@H]1C=C[C@H](ON=C(C)CCN2CCc3nc(-c4ccccc4)c(-c4ccccc4)cc3C2)[C@@H](CO)O1,0.0399,-0.648 (inactive),-0.117 (inactive),-0.0033 (inactive),-1.03 (inactive),0.313,-0.0719,0.593,0.415,1.12,0.418 (inactive),0.0446,4.53 (inactive),0.809 (inactive),0.85 (inactive),0.538 (inactive),-0.0288,-2.79 (inactive),-0.835 (inactive),-2.75
CC(C)C[C@H](NC(=O)CCC1CC(OC(=O)NCc2cccc3ccccc23)CC2(CCCC(COC(=O)NCc3ccccc3)O2)O1)C(=O)NCC(c1ccccc1)c1ccccc1 (stereo not given in full),0.451,-0.363 (inactive),-0.434 (inactive),-0.258 (inactive),0.728 (inactive),0.396,-0.0963,0.317,0.0582,0.954,0.576 (inactive),-0.29,8.07 (active),1.33 (inactive),-1.22 (inactive),0.688 (inactive),-0.71,0.871 (inactive),0.194 (inactive),-0.0969
CCOC(=O)[C@H](CC(C)C)NC(=O)CCC1CC(OC(=O)NCc2ccc3c(c2)OCO3)CC2(CCCC(COC(=O)NCC(c3ccccc3)c3ccccc3)O2)O1 (stereo not given in full),0.222,-0.356 (inactive),-0.187 (inactive),0.111 (inactive),1.67 (inactive),-0.201,-0.0405,0.0929,0.351,1.77,0.0056 (inactive),-0.106,2.08 (inactive),0.316 (inactive),-0.532 (inactive),-0.071 (inactive),-0.438,-0.312 (inactive),1.03 (inactive),0.698
Cn1c(=O)n2n(c1=O)[C@H]1[C@H](O)[C@@H]3O[C@@H]3C(=NOCc3ccccc3)[C@H]1CC2,-0.279,0.637 (inactive),-0.53 (inactive),-0.0211 (inactive),0.383 (inactive),-0.178,-0.183,-0.223,0.0523,0.378,-0.022 (inactive),-0.0501,-0.347 (inactive),0.0184 (inactive),-0.432 (inactive),0.206 (inactive),-0.807,0.265 (inactive),0.456 (inactive),0.632
CCc1cc2c(nc1CC)CCN(CCC(C)=NO[C@H](C)c1cn([C@H](CO)Cc3ccccc3)nn1)C2,0.167,-0.225 (inactive),-0.374 (inactive),2.4 (inactive),0.406 (inactive),0.656,0.173,1.49,0.978,0.236,-0.266 (inactive),0.832,4.7 (inactive),1.3 (inactive),1.84 (inactive),0.514 (inactive),0.917,-0.221 (inactive),-0.461 (inactive),2.32
CC(C)CON=C1C[C@@H](O)[C@@H](O)[C@@H]2[C@@H]3C(=O)N(C4CCCCC4)C(=O)[C@@H]3CC[C@@H]12,-0.146,-0.82 (inactive),-0.342 (inactive),0.156 (inactive),0.147 (inactive),0.115,-0.128,-0.792,-0.0797,-0.318,-1.24 (inactive),-0.0662,-0.133 (inactive),-0.346 (inactive),-0.383 (inactive),-0.0384 (inactive),-0.354,1 (inactive),-1.59 (inactive),-0.143
Cc1cc2c(nc1C)CCCCN2CC(C)ON=C[C@@H](C)[C@H](OCc1ccccc1)C(C)C (stereo not given in full),-0.918,-4.86 (inactive),0.207 (inactive),2.44 (inactive),0.676 (inactive),-1.88,-0.26,-3.92,-1.34,-0.436,-0.0958 (inactive),-0.8,1.34 (inactive),0.147 (inactive),0.472 (inactive),0.171 (inactive),-0.732,-0.892 (inactive),-0.45 (inactive),-3.3
CC(C)CON=C1C[C@@H](O)[C@@H](O)[C@@H]2[C@@H]3C(=O)N(C(C)(C)C)C(=O)[C@@H]3CC[C@H]12,-0.147,0.419 (inactive),-0.208 (inactive),-0.116 (inactive),0.366 (inactive),-0.312,-0.125,0.324,0.329,-0.739,0.288 (inactive),-0.0162,0.221 (inactive),-0.239 (inactive),-0.814 (inactive),-0.089 (inactive),-0.382,1.47 (inactive),0.594 (inactive),0.325
CC(C)(C)N1C(=O)[C@H]2[C@H]3[C@H](O)[C@H](O)CC(=O)[C@@H]3CC[C@H]2C1=O,-0.0326,-1.07 (inactive),-0.25 (inactive),-0.93 (inactive),-0.785 (inactive),0.179,-0.109,0.236,0.261,0.525,-0.767 (inactive),-0.147,0.126 (inactive),0.0976 (inactive),-1.24 (inactive),-0.0131 (inactive),0.413,-3.23 (inactive),0.0825 (inactive),0.309
